# Assay results as given in PubChem BioAssay (NCI).
# This is part of a sample that, as a whole, favours compounds with a hit. Of some 83,000 tested, about 20% had one in any assay.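 In brief: 96-well plates, 48 h treatment, single concentration, percent growth endpoint.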 Active and inactive are the calls of the source. The calls were made as follows: active = growth percent below 10; inactive = the rest.
# Test system: HL-60(TB) leukemia
# Test: NCI-60 one-dose screen, 48 h (100 = growth as untreated, 0 = no growth, -100 = all killed)
# Details: 10 µM unless noted
row,SMILES,growth
1,CC(=O)/C(=C\c1ccc(Cl)cc1)c1ccccc1,-16.2% (active)
2,CCOC(=O)n1cc(-c2nonc2-c2cn(C)c3ncccc23)c2ccccc21,84.7% (inactive)
3,Cc1cc(N(CCCNc2ccnc3cc(Cl)ccc23)Cc2ccco2)nc(N2CCN(C)CC2)n1,38% (inactive)
4,CCOP(=O)(OCC)C1CP(=O)(c2ccccc2)CC(C)=C1Cl (stereo not given),92.1% (inactive)
5,O=C1C=CC(=O)N1c1ccc2c(c1)Cc1cc(F)ccc1-2,63% (inactive)
6,NC(=S)NN=C1CCCC1,95.1% (inactive)
7,COc1ccc(C(=O)c2cc3c(N)c(C(=O)Nc4cccc5ccccc45)sc3nc2C)cc1,-49% (active)
8,CC(C)(C)CC(C)(C)Nc1c(-c2ccncc2)nc2cnccn12,102% (inactive)
9,CCOC(=O)Oc1c(OC)cc(C(=O)c2ccc(OC)c(OC(=O)CCl)c2OC)cc1OC,-30.9% (active)
10,O=C1CSc2ccccc2N1,121% (inactive)
11,CC1OC(n2c3ccccc3c3c4c(c5c6ccccc6[nH]c5c32)C(=O)N(CCN[C@@H]2CCC[C@H]2N)C4=O)CC(O)C1O (stereo not given in full),29.2% (inactive)
12,O=C1/C(=C\c2ccc(F)cc2)CN(C(=O)c2ccccc2)C/C1=C\c1ccc(F)cc1,25.6% (inactive)
13,CCN(CC)CCOc1ccc(Nc2ncc3cc(-c4ccc(O)cc4)c(=O)n(C)c3n2)cc1,40.2% (inactive)
14,Cn1cc(-c2csc(-c3cn(CCN)c4ccccc34)n2)c2cccnc21,26.5% (inactive)
15,CCN(CCCOc1ccc2c(Nc3cc(CC(=O)Nc4cccc(F)c4)[nH]n3)ncnc2c1)CCOP(=O)(O)O,34.9% (inactive)
